# Test system: RARa:RXR (NR concentration 270 nM, RXRa partner concentration 90 nM)
# Assay: PBM binding z-score (relative to random genomic background probes); higher = stronger binding; sequences stand for … in GC…GCGATTGACAGCGTAGAATGAAGG
# In short: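 Random background probes are the reference for binding z-scores. These scores derive from regression-normalized fluorescence on custom Agilent 4×180K protein-binding microarrays incubated 1 h with ligand-free nuclear receptor dimers. Binding was detected with antibodies against each partner (one per run).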
row,Sequence,PBM binding z-score
1,CCTTCCGGGTCACGAGGTTATAGCACGACGAGCG,5.82
2,TCTGCTAAGTCAACGATGGTCAGCTAATCTGCTA,-0.422
3,TGAATGAGGTTATAAGATCAGAGAACGTTGCAAA,1.18
4,CCTGCTAGGTCAATGCTCAGCTAAAGCAGCTCGC,1.19
5,TCATATAGGTAATACAGGTGAAAGTCGGCATCTA,1.34
6,CCGACTGGGGCAAAGGTTACCCTACTCAGTACGA,3.02
7,AATACAGGGTCATCGTAGGCCAGAATACGCACAG,4.56
8,TCTCGGAGGACGCGAAAGGTCAGAGCTCGACATC,4.09
9,TCTGCTAGGGCAACGATGGTCAGCTAATCTGCTA,-0.218
10,CCTTACGGGTCACTCCAGGTTATAGCTTCGGAGT,3.52
11,TCTAGCAGGCCAGAGTGTCACTCAAGAGGTACGG,0.142
12,CCTTACGGGTCACTGACAGGTTACAGCATTTGGA,4.5
13,ATATGTAGGTTAGCTGGGGTCAGTCAGACTAGGC,3.81
14,CCTACTGGGCCTAAAAGGTCATTGATGCCGATAA,5.06
15,CCTAGTTGGTCAAGGTTACACACGCTATAGGTAC,1.6
16,ATCGAAAGGTCGACGAGGTGAGTTTACACCGTTT,3.27
17,TCGCCTAGGTCATTGGGCCAGTATAGTACGCATC,2.24
18,CCTTACGGGTCAAGGTTAGAGCACGGGTGGTACG,3.92
19,TAGCCTAGGTCAATCAGGGGCCAGTATAGAAAGC,3.2
20,TCCTATAGGTAAAAGGTGAAAGTCGGTGTGGTAA,2.87

row,Sequence,PBM binding z-score
1,ATATGGAGGTTACATCCGGGTCATTCAGGCTATG,4.94
2,TATACAGGGTCAAATGCCAGAGTACGAATGTCGA,5.47
3,TGAATGAGGTTAAAAGATCAGGGAACGTTGCAAA,2.04
4,TCTATTGGTTGATTAGGGCAACCGAAACAGCGGA,0.835
5,CCTTACGGGTCATGGTTATAGCACGGGTGGTACG,3.6
6,CCTAGTTGGTCAGGAGTTCACACACCGGATATGA,2.36
7,AATACAGGGTCTCTAGGCCAGAGTAGGTACGAAT,-0.47
8,ACTAGCAGGCCTAGGGTCACTCAAGATTAGTCCG,3.09
9,TCTATTAGTTGATTAGGGCCACCGAAACAGCGGA,0.615
10,ACTAGTTGGTCAGGTGAGGTCACACACAATTCGG,4.89
11,ATACCAAGGTGATCGTGAGGTAGTTGATACTAAC,-0.156
12,CCTAGTTGGTCAAGGTCAAACACGCTATAGGTAC,4.41
13,TAGCCTAGGTCAGATCGGGCTAGTATACGCTATA,1.5
14,TAGCCTAGGTGATTCAGGGGCCAGTATAGAAAGC,0.184
15,TCATATAGGTAACTGCTAGGTGAAAGTCCGATCT,0.789
16,TCAGACAGGTTAAGGTAACTCAGGTACGCAGTCG,1.54
17,TCTCGGAGGACACGAAAGTCAGAGCTTTCCAGAG,-0.237
18,AATCCAGGGTCACTAGGCCAGAGTAGGTACGAAT,4.74
19,CGAACGAGCGCATGAGTTGATAGCAAATGCCGAT,-0.304
20,GTACAAAGGTGAATAGGTCGTTGATGAGTAGGCG,3.42
